These results are taken from the OligoGym collection.
Further: reference of the scale not given here.

One test concerns the target RGS9. The test is described as follows: pooled miR-30 sensor sort-seq; sequence = guide strand. Conditions: shRNA.
Take TTGCCATCTATGTTGATCCAGC: the sensor-assay potency score (higher = more potent) was -0.689.
In turn, TTTACCTTGACTTCATTCGGAT displayed a sensor-assay potency score (higher = more potent) of 0.0975.
On the same count and under the same terms, in the case of TTCCTTTTCATATTCTTCCAAA it was -0.756; in that of TTTCTTTTTGATATTTCGCTTG, -0.178; in that of TGACTTTGGACTGATCTCCATA, -0.742.
Same read-out and setting: in the case of TTTTTGACAGCAACGACTGTTT it was -0.217.
In the case of TTGTTTCTTGACTTCATTCGGA, the sensor-assay potency score (higher = more potent) worked out at 0.389.
Still for that read-out and setting: then TTGCAGAACATCACTTCCTGTC, with 0.603; and TTCTTTTTGATATTTCGCTTGG, with -0.579.

The next test deals with RHBDL3. The description is as above. The settings on record: shRNA.
The sequence TTGAACTGGCACTTCATGCCTG gave a sensor-assay potency score (higher = more potent) of 0.341.
In the case of AAACTGATCAAACAGGACTTTC, the sensor-assay potency score (higher = more potent) is -1.76.
In the case of TAGGCTGACAAAATCCTGGTAG, the sensor-assay potency score (higher = more potent) was 0.858.
Same read-out and setting: then TAATGTAGCCTGTGTTCCCAGG, with -0.768; and TTAGGCTGACAAAATCCTGGTA, with 0.00913; and TGAACTGGCACTTCATGCCTGA, with 0.0699.
The same measure, in the same setting: then TGTCATAGTACCACTTGCGGTC, with -0.531; and TTGCCTGTGCTAATGTAGCCTG, with -0.542.
The sequence AAATCCACCACAGTGACTGGTC registered a sensor-assay potency score (higher = more potent) of 0.238.
The same measure, in the same setting: then TGATCAAACAGGACTTTCCAGT, with -0.423; and TAGCTGTCATAGTACCACTTGC, with -0.706.
On the same count and under the same terms, then ATCCGCAGCAGCTTGAACTGGC, with -0.0826.
